# ChEMBL document CHEMBL4513216, “Probing the Open Global Health Chemical Diversity Library for Multistage-Active Starting Points for Next-Generation Antimalarials” (ACS Infect Dis, 2020)
# The campaign covered roughly 68,000 compounds. About 2,700 (4%) showed an effect of 50% or more. Many of the other results were omitted from the sample, so strong results are more common in it than they were.
# Tested on: Plasmodium berghei
# Experiment: Screen against P. berghei liver stage (PbLuc), transformed with Luciferase, at 2uM
# Format: functional, HepG2
# Conditions: tested at 2 uM
row,Compound,INHIBITION [%]
1,Cc1nc(CN2CCc3ncnc(-c4ccsc4)c3CC2)cs1,8.62
2,CCN(C(=O)c1cccc2c1OCO2)c1ccccc1,-0.15
3,CN(C)CC(=O)N1CCOCC2(C1)CN(c1ccccc1)C(=O)CO2 (centres undefined),17.78
4,O=C(Cc1ccccn1)N1CCc2ncnc(N3CCCC3)c2CC1,-3.19
5,COc1cccc(CC(=O)NC2CCCc3cn[nH]c32)c1 (centres undefined),-1.29
6,O=C(NC1CC1)c1nc(Cn2c(C(F)F)nc3ccccc32)no1,29.87
7,Cc1ccc(S(=O)(=O)NCCOc2ccc3nnc(C)n3n2)s1,17.47
8,Cc1cccc(N2CC(c3nnc(N)s3)CC2=O)c1 (centres undefined),52.23
9,CN(CCc1ccccc1)Cc1cc(C(=O)N2CCSCC2)no1,72.05
10,CC(=O)Nc1nc(C(=O)N2CCCC(n3nc(C)nc3C)C2)cs1 (centres undefined),9.17
11,O=C(COc1cccc2c1CCC2=O)NCCc1cccs1,-27.22
12,COc1cccc(CN2CCOC(c3cnccn3)C2)c1F (centres undefined),4.47
13,CC(=O)N1CCc2c(nc(N(C)C)nc2N(C)CC2CCCO2)C1 (centres undefined),-34.04
14,Cc1ncsc1CN(Cc1ccccc1)Cc1ccncc1,61.06
15,CC(=O)c1cc(C(=O)NC2(c3ccc(Br)cc3)CC2)n(C)c1,63.4
16,Cc1ncsc1C(=O)N(C)Cc1ccncc1,-25.22
17,CN(C)c1cc(CNC(=O)c2ccccc2Cl)ccn1,17.19
18,O=C(O)c1c(NC2CCC2)ncc2c1CCN(C1CCOC1)C2 (centres undefined),45.12
19,CCC1=NC(SCC(=O)c2ccccc2)c2cc(CC)sc2N1 (centres undefined),63.79
20,Cc1cccc(CN2CCc3c(nc(N4CCC(C)CC4)[nH]c3=O)C2)n1,23.94
21,CCc1ccc(C2NCCc3cc4c(cc32)OCCO4)cc1 (centres undefined),-5.98
22,CCSC(C)C(=O)N1CCC(c2nn(C)c(=O)n2-c2ccccc2)CC1 (centres undefined),-45.11
23,O=C(C1CC1)N1CCCC1c1nnc2n1CCCCC2 (centres undefined),58.29
24,COCC1CC2(CCN(S(=O)(=O)C3CC3)CC2)CN1c1ncccn1 (centres undefined),15.39
25,N#Cc1ccc(N2CCC3(CC2)CC(N2CCOCC2)CO3)cc1 (centres undefined),-0.69
26,CCc1nnc2n1CCN(CC(=O)Nc1cc(C(C)(C)C)nn1C)C2,54.85
27,CC(C)Nc1cc(-c2c[nH]nc2C2CCN(C(=O)C3CCC3)C2)ccn1 (centres undefined),16.43

row,Compound,INHIBITION [%]
1,CSCCCn1ccnc1-c1cccc(C#N)c1,55.93
2,COCC(=O)N1CCn2c(CN3CCN(C)CC3)cnc2C1,-11.88
3,CN(Cc1ccn[nH]1)Cc1c[nH]nc1-c1ccc(F)cc1,-35.45
4,CCn1cnnc1CNC(=O)N(C)Cc1ccc2c(c1)OCO2,-19.35
5,Cc1ccccc1N1CCCN(c2ccncn2)CC1,53.45
6,CC(C)n1cc(CN2CCCN(C(=O)C(C)n3cccn3)CC2)cn1 (centres undefined),-86.2
7,CCCN(CC(=O)N(C)C)C(=O)c1ccc(-c2nc(C)cs2)cc1,-0.15
8,Cc1cc(C)c(C(=O)N2CCOC(CCN(C)C)C2)o1 (centres undefined),-36.52
9,CC(=O)N1CCN(C(=O)NC(C)Cn2ccnc2)CC1 (centres undefined),14.47
10,CC(C)Oc1cccc(CNC(=O)N2CCC(N3CC=CC3)C2)c1 (centres undefined),-21.25
11,Nc1c(N2CCOCC2)ncnc1N1CCOCC1,-18.65
12,CNC(=O)c1nc(COc2ccc3c(c2)OCO3)no1,-15.12
13,CC(Sc1nnnn1C1CCOCC1)C(=O)NC1CCCCC1 (centres undefined),-33.07
14,CNC(=O)c1sccc1N(C)S(=O)(=O)c1ccc(Cl)cc1,1.37
15,Cc1cc(S(=O)(=O)Nc2cccc(OC(F)F)c2)sc1C(=O)O,68.61
16,O=C(COCC1CC1)Nc1ncccc1O,25.23
17,CCCn1c(C)c(CC(=O)NCCOC)c2c1CC(C)(C)CC2=O,18.91
18,CCCN1C[C@@H]2CC[C@H]1CN(Cc1cccc(O)c1)C2,-1.63
19,Cc1ncsc1CN(Cc1ccccc1)Cc1ncc[nH]1,-43.51
20,CN1CCN(S(C)(=O)=O)Cc2cccnc21,58.97
21,Cc1ccc(-n2ccnc2)c(C(=O)NCCCN(C)C)c1,20.21
22,COc1cc(Cl)ccc1CNC(=O)N(C)C(C)CS(C)(=O)=O (centres undefined),-22.82
23,COCCN(C)C(=O)c1ccc2onc(-c3coc(C)n3)c2c1,32.04
24,CN(C)C(=O)c1cccc(CCNS(=O)(=O)c2ccccc2)c1,49.08
25,COCC1CN(c2ccc(C#N)c(Cl)c2)CCO1 (centres undefined),2.69
26,CCc1cc(NC2CCN(CC(N)=O)CC2)nc(N2CCCCC2)n1,-69.81
27,COCCC(=O)N1CCCC1c1nc(O)cc(C(C)C)n1 (centres undefined),-1.69
